# From the supplement of paper PMC3545927
# The list shows a part of the results. The true hit rate is not given.
# Target: furin, P09958
# Assay: furin cleavage Z-score vs untreated control; higher = more cleavage, active = 3.5 or more, inactive = 1 or less, 8 variable residues between constant flanks
# Outline: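 Abundance of DNA freed from bead-bound 8-mer peptide–cDNA fusions by purified furin was measured as sequencing read counts after PCR adapter tagging. Cutting ran 7.5, 15 or 30 min in 0.01 ml of 50 mM HEPES pH 7.5 with CaCl2 and NaCl at 1:10 enzyme:substrate. The cleavage Z-score expresses these log counts against furin-free reactions after lowess adjustment and median absolute deviation scaling.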
# Chain of furin, P09958 (P09958 whole entry): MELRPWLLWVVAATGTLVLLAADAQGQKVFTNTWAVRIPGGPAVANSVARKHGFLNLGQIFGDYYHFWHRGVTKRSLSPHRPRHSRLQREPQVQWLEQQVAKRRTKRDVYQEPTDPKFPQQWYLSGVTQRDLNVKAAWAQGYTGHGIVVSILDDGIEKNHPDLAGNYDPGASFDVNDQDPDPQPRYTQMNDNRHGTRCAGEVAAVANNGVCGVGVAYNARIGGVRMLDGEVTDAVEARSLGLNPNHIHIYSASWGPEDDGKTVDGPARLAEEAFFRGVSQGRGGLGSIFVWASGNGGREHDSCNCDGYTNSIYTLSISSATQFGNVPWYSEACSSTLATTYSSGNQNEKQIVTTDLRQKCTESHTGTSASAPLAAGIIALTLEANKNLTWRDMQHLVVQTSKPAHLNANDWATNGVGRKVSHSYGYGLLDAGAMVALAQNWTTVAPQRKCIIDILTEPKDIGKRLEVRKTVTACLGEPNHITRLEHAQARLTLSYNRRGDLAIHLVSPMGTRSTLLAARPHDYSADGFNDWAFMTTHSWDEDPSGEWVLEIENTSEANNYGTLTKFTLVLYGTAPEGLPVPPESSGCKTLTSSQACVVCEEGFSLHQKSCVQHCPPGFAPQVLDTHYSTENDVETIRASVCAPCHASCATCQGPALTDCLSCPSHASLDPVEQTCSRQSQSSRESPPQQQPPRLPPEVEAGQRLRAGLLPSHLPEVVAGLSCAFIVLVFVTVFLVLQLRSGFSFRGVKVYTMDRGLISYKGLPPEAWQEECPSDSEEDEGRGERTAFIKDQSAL
Sequence,furin cleavage Z-score (7.5 min),furin cleavage Z-score (15 min),furin cleavage Z-score (30 min)
CAMEEKSQHLAGNASASA [HC11],0.661 (inactive),-0.101 (inactive),0.52 (inactive)
CATTPQSGSWAGNASASA [HC59],-0.528 (inactive),-0.454 (inactive),-0.569 (inactive)
CAGFTKVCGAAGNASASA [HC440],0.851 (inactive),0.701 (inactive),-1.33 (inactive)
CANSSIVYEAAGNASASA [HC265],0.639 (inactive),-1.3 (inactive),-0.329 (inactive)
CAEVVTSGWVAGNASASA [HC2216],0.374 (inactive),-0.391 (inactive),-0.0659 (inactive)
CARQAEVIAPAGNASASA [HC1031],0.765 (inactive),1.4,-0.146 (inactive)
CARVARVRGGAGNASASA [FS-1938],-0.221 (inactive),-0.337 (inactive),-1.51 (inactive)
CAGRGRERRWAGNASASA [FS-333],6.35 (active),9.27 (active),8.33 (active)
CAGTPCSGSWAGNASASA [HC1836],-0.934 (inactive),-0.454 (inactive),-1.18 (inactive)
CARVARHAAPAGNASASA [FS-2193],7.61 (active),8.49 (active),8.42 (active)
CAGRERMAREAGNASASA [FS-332],5.27 (active),6.35 (active),5.57 (active)
CARVARVAREAGNASASA [FS-1799],7.74 (active),5.71 (active),5.82 (active)
CAGREILLGPAGNASASA [HC664],-0.781 (inactive),-0.532 (inactive),0.339 (inactive)
CAPQARVAIKAGNASASA [HC1494],0.98 (inactive),-0.346 (inactive),1.74
CAGRGRGGGGAGNASASA [NG4],0.497 (inactive),-0.137 (inactive),0.673 (inactive)
CARVDRDVAPAGNASASA [FS-2616],0.776 (inactive),-0.0435 (inactive),0.369 (inactive)
CADFERKAREAGNASASA [FS-222],0.924 (inactive),0.123 (inactive),0.387 (inactive)
CAEVVISTWVAGNASASA [HC125],0.441 (inactive),-0.457 (inactive),-1.26 (inactive)
CACGAEITGHAGNASASA [HC1176],-2.29 (inactive),-1.09 (inactive),-4.52 (inactive)
CAEVPCHAPSAGNASASA [HC2363],0.635 (inactive),1.02,0.728 (inactive)
CARVARERRWAGNASASA [FS-292],7.91 (active),11.7 (active),9.72 (active)
CAEVPCHRPWAGNASASA [HC2408],-0.0166 (inactive),0.18 (inactive),0.457 (inactive)
CARPGRPARVAGNASASA [FS-1159],-0.325 (inactive),-0.113 (inactive),-0.65 (inactive)
CARIERVARVAGNASASA [FS-187],2.36,1.28,4.15 (active)
CARIERVIGAAGNASASA [FS-2212],0.267 (inactive),-1.07 (inactive),0.338 (inactive)
CARQGRIARVAGNASASA [FS-1608],4.13 (active),2.36,3.61 (active)
CARQGRVISVAGNASASA [FS-2168],-2.08 (inactive),-0.187 (inactive),0.163 (inactive)
CAFCTTPCSGAGNASASA [HC1947],1.42,-0.358 (inactive),-1.43 (inactive)
